# From PubChem
# D2 ag-1: D2 dopamine receptor (human) agonism | HEK293 T-REx D2 cells, calcium flux agonist mode | AID 485358 | P14416 | activation, % at 2 µM | 340,000 compounds, 0.53% hits;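 active = activation over 3 SD above normal in the single-dose calcium agonist read, cut at about 30% in these data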; note: 0% is about no effect
# Target sequence (P14416 whole entry, looked up): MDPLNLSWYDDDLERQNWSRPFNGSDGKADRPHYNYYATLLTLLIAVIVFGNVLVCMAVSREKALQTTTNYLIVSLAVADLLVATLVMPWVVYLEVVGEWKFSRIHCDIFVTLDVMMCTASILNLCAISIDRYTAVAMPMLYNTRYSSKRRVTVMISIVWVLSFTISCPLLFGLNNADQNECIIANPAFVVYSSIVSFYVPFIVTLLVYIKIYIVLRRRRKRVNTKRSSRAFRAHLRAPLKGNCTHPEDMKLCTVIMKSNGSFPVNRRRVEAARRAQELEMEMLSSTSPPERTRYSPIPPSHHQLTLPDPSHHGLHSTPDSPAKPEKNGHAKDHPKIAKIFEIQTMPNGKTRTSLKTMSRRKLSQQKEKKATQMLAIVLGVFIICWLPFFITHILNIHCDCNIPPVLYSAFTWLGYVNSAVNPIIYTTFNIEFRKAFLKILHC
#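 In this primary screen, compounds producing a positive calcium signal within 180 s of addition to tetracycline-induced, force-coupled HEK293 Trex D2 cells are flagged; cells are dye-loaded with a no-wash calcium kit beforehand.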
# D2 ag-2: activates the human D2 dopamine receptor; activation, % (concentration not given with the values); P14416; AID 624465; DiscoveRx PathHunter D2 beta-arrestin, luminescence, 90 min; 100% = 57 uM dopamine signal; 360,000 compounds, 0.084% hits; in the data active = activation above about 40%
#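 Agonist mode: compounds alone added to overnight-plated D2 PathHunter cells for 90 min at 37 C, with 57 uM final dopamine (EC100) defining full response. Beta-arrestin recruitment detected by chemiluminescent reagent, read after 1 h at ambient temperature.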
# D2 PAM-1: human D2 receptor positive allosteric modulation; P14416; DiscoveRx D2 beta-arrestin cells, luminescence, 90 min; 100% = 57 uM dopamine signal; potentiation, % (concentration not given with the values); 360,000 compounds, 0.23% hits; in the data active = potentiation above about 50%
#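 PathHunter D2 cells, attached overnight at 37 deg C, received compound in DMSO plus dopamine at EC20 (50 nM final) for 90 min at 37 deg C. Beta-arrestin recruitment was read as luminescence after 1 h with detection reagent at ambient temperature.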
# D2 PAM-2: positively modulates the human D2 dopamine receptor allosterically | P14416 | HEK293 T-REx D2, calcium flux, EC20 dopamine potentiation | potentiation, % at 10 µM | 340,000 compounds, 0.34% hits;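 active = potentiation over 3 SD above the plate norm, cut at about 30% in these data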; note: 0% is about no effect
#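 Tetracycline-induced Hek293 Trex D2 cells, force-coupled to calcium, loaded with no-wash calcium dye. Compound added with 180 s kinetic read for agonism, then EC20 dopamine and a further 180 s read for potentiation.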
# D2 antag: antagonists of human D2 dopamine receptor | HEK293 TREx D2 cells, calcium flux, dopamine EC80 | AID 485344 | P14416 | 340,000 compounds, 2% hits | inhibition, % at 10 µM; in the data active = inhibition above about 30%; inactive = below that, where a call was filed; note: 0% is about no effect
#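 Calcium flux kinetic readout in an inducible HEK293 TREx D2 line plated overnight at 30 C. After 180 s compound exposure, an EC80 dopamine challenge follows with another 180 s kinetic read to detect antagonism.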
# D3 arrestin ag: confirmation of human D3 dopamine receptor agonists, beta-arrestin | shares compounds with D2 ag-1 | Potency, µM (titrated, usually from 76.9 µM), without a hit: at the highest dose activation, usual class: activators | DiscoveRx D3 beta-arrestin cells, luminescence, 90 min | 2,300 compounds, 4% hits;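 note: potency is the fitted concentration of half-maximal effect; 100% = dopamine control response; nearly all actives have a fitted effect of over 70% in size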
# D2 ag-3: activates human D2 dopamine receptor in D3 counterscreen; shares compounds with D2 ag-1; DiscoveRx PathHunter D2 beta-arrestin, luminescence, 90 min; response scale: percent relative to full dopamine signal; Potency, µM (series often up to 76.9 µM), for inactives: at the top dose activation, most hits filed as activators; 2,300 compounds, 5.9% hits; note: potency is the fitted concentration of half-maximal effect; % of control where 0% means no effect; nearly all actives have a fitted effect of over 70% in size
# Numbers without * were called inactive; ? = inconclusive; . = no result shown; ! = a repeat was not active. Rows were chosen to be rich in hits. Some 2.4% of all compounds tested hit in one or more screens of this group. Unless noted, calls come from the whole dose curve; as a rule, active = well fitted activation curve with a large enough effect; inconclusive = small, poorly fitted or top-dose-only effect; inactive = flat fitted curve, though single readings scatter.
SMILES,D2 ag-1,D2 ag-2,D2 PAM-1,D2 PAM-2,D2 antag,others
CCOc1ccccc1NC(=O)c1ccc2c(c1)CCN2S(C)(=O)=O,0,.,.,-2,.,
Cc1ccc(O)c(C(=O)c2cnc3c(c2)c(C)nn3C)c1,0,-1,-5,-11,1,
O=C(CCN1CCN(c2ccccc2)CC1)Nc1nccs1,71*,14,-28,-31,93*,D3 arrestin ag=25%;D2 ag-3=16%
COc1ccc(N2CCN(C(=O)NCc3noc4ccccc34)CC2)cc1,1,.,.,-6,.,
O=C(O)CCc1ccc(-c2cccs2)n1CCc1ccccc1,.,3,-15,-11,.,D3 arrestin ag=5%;D2 ag-3=6%
O=[N+]([O-])c1ccccc1CN1CCN(c2ncccn2)CC1,47*,9,-4,-3,4,D3 arrestin ag=2%;D2 ag-3=10%
CC(C)N1CCN(Cc2ccsc2)CC1CCO (stereo not given),44*,-4,-7,-22,44*,D3 arrestin ag=-10%;D2 ag-3=-2%
Cc1cc(C(C)(C)C)c(O)c(C)c1CC1=NCCN1,72*,9,-17,-30,64*,D3 arrestin ag=3%;D2 ag-3=14%
CC(=O)c1cccc(NC(=O)C(C)OC(=O)CCn2c(C)csc2=O)c1 (stereo not given),0,-2,-7,0,-11,D3 arrestin ag=-6%;D2 ag-3=-3%
COc1ccc([C@H]2CC(=O)C=C(c3cccc(CO)c3)C2)cc1OC,1,1,-3,-4,6,
O=S(=O)(c1ccc(Br)cc1)N1CCCN(Cc2ccccc2F)CC1,41*,-1,-7,-22,-20,D3 arrestin ag=-8%;D2 ag-3=-2%
CN(C)CCCN1c2ccccc2Sc2ccc3ccccc3c21,.,-1,-28,.,.,
CCOc1ccc(N2C(=O)CC(NC3CCN(C(=O)c4ccc(F)cc4)CC3)C2=O)cc1 (stereo not given),0,-2,13,2,38*,D3 arrestin ag=4%;D2 ag-3=-1%
Cc1ccc(NC(=O)C[n+]2cc(-c3ccccc3)n3c2CCC3)c(C)c1,81*,1,-5,-20,65*,D3 arrestin ag=-23%;D2 ag-3=0%
CCOC(=O)C1CCN(Cc2ccccn2)CC1,27,.,.,-15,-6,
COc1ccc2c(c1)C(C)CC(C)(C)N2C(=O)CSc1nc2ccccc2s1 (stereo not given),0,-4,17,-6,14,
CN(C)c1ccc(NC(=O)C(=O)NCCOc2ccccc2)cc1,34*,5,20,-11,16,D3 arrestin ag=?;D2 ag-3=22%
Cc1cc(=O)[nH]c2c(C)cc(S(=O)(=O)NCc3ccccc3)cc12,36*,4,9,-5,5,D3 arrestin ag=-2%;D2 ag-3=-2%
COc1ccc(CCNC(=O)c2cccc(S(=O)(=O)N3CCCC3)c2)cc1OC,0,-6,-12,5,5,
COCc1ccc(-c2ccc3c(c2)c(C#Cc2ccsc2)c(-c2cc(OC)cc(OC)c2)n3C)cc1,1,-1,-4,-8,-20,D3 arrestin ag=-5%;D2 ag-3=-4%
O=C(Nc1ccc(C(=O)NCCCN2CCCCC2)cc1)C1=CSCCO1,.,2,-10,.,.,
O=C(O)CNC(=O)c1ccc(NC(=O)/C(=C/c2cccc([N+](=O)[O-])c2)NC(=O)c2ccco2)cc1,47*,-5,-5,-23,16,D3 arrestin ag=-4%;D2 ag-3=-5%
Cc1ccc(S(=O)(=O)NC(CC(=O)O)c2cccs2)cc1 (stereo not given),0,6,8,0,-3,
COc1cc(C(=O)CCN2CCC(c3ccccc3)C2)cc(OC)c1OC (stereo not given),46*,-4,-39,-26,24,D3 arrestin ag=-9%;D2 ag-3=-3%
CCCN1C(=O)/C(=C/c2ccc(N3CCCC3)c(C)c2)NC1=S,.,-3,-9,.,.,
SMILES,D2 ag-1,D2 ag-2,D2 PAM-1,D2 PAM-2,D2 antag,others
O=S(=O)(NCC1CCCN(Cc2ccccc2O)C1)c1cccc2cccnc12 (stereo not given),49*,-3,-36,-21,18,D3 arrestin ag=-6%;D2 ag-3=0%
c1ccc(CCCNCC2COc3ccccc3O2)cc1 (stereo not given),48*,10,-18,-33,86*,D3 arrestin ag=?;D2 ag-3=14%
CCOCCCn1c(=S)[nH]c2cc(C(=O)NCCN(CC)CC)ccc2c1=O,.,9,1,-12,.,D3 arrestin ag=-8%;D2 ag-3=12%
O=S(=O)(CCn1cccc1)CCn1cccc1,0,-3,-21,30*,-14,
CN(CC(=O)Nc1cccc(S(=O)(=O)N(C)C)c1)Cc1ccccc1,-1,-1,-8,-28,33*,
COc1ccc(/C(N)=N/OC(=O)c2cccc([N+](=O)[O-])c2)cc1,-1,8,25,-4,13,
COc1ccc(CNC(=O)Nc2cc(C)cc(C)c2)cc1,-2,-3,-11,10,-12,
CCC(=O)C1=C(c2cccc([N+](=O)[O-])c2)N(C(=O)CC)n2c(nnc2C2CCCCC2)S1,1,.,.,-4,.,
CCCSc1nc2c(cnn2-c2ccccc2)c(=O)[nH]1,-1,-4,-5,41*,3,
COc1ccc(CCN2CC(C(=O)N(C)CC(=O)Nc3ccc(Cl)c(C(F)(F)F)c3)CC2=O)cc1OC (stereo not given),1,-2,-10,5,3,D3 arrestin ag=0%;D2 ag-3=9%
CC1(C)CC(O)(CNCc2ccc3c(c2)OCO3)CCO1 (stereo not given),70*,?,18,-22,88*,D3 arrestin ag=30%;D2 ag-3=?
COc1ccccc1N1CCN(CC(=O)Nc2ccc3c(c2)OCCO3)CC1,-1,1,5,19,-24,
C=CCC(=O)NC1CC(C)(C)Cc2c1cnn2-c1ccc(C)cc1 (stereo not given),72*,4,0,-20,14,D3 arrestin ag=-8%;D2 ag-3=-5%
Cc1cccc(C(=O)NC(=S)NNC(=O)c2ccccc2Cl)c1,31*,1,-12,6,25,
CC(C)OC(=O)c1ccc(N2CCN(c3ccc(F)cc3)CC2)nc1,-1,5,-5,-1,-7,
CCOC(=O)[C@@H]1[C@H]2COc3ccc(Br)cc3[C@@H]2N2C(=O)N(c3ccc(Br)cc3)C(=O)[C@]12C,32*,-4,-1,-19,9,D3 arrestin ag=-1%;D2 ag-3=7%
Cc1ccc(C(=O)NCCc2ccc(S(N)(=O)=O)cc2)cc1[N+](=O)[O-],29,-5,-1,-22,17,D3 arrestin ag=-19%;D2 ag-3=-5%
O=S(=O)(c1ccc(OCC(O)CN2CCN(c3ccccc3O)CC2)cc1)N1CCOCC1 (stereo not given),71*,?,1,-24,69*,D3 arrestin ag=?;D2 ag-3=28µM*
O=C(NCc1ccccc1)c1ccc(Cn2c(=O)c3cccn3c3cccnc32)cc1,.,.,.,-8,.,
COc1ccc([C@H]2C[C@@H](O)[C@H](n3cc(C4CC4)nn3)CN2CC2CCCCC2)cc1,.,-11,-4,.,.,
